The record followed here is PubChem BioAssay (NCATS).

Assay [1] can be described thus: A2780 Cisplatin Sensitive Ovarian Cancer Cell Toxicity qHTS against the NCATS CANVASS Library (AID 1347353). Also: series mostly up to about 46 µM; nearly all actives have a fitted effect of over 60% in size. The procedure, abridged: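 A2780 cells, 750/well, settled 4 h at 37 °C, then treated with an 11-point compound series for 72 h. Viability was read as ATPLite luminescence after 10 min at room temperature, with bortezomib as control.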
Background: In qHTS, concentration-response curves come from the screen itself.

Assay [2] in a line: HEK-293 Cancer Cell Toxicity qHTS against the NCATS CANVASS Library (AID 1347355). Also: series mostly up to about 46 µM; nearly all actives have a fitted effect of over 65% in size. The gist of the method:
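Cells at 1000/well were given compound 4 h after plating in an 11-point series. Viability was read by CellTiter-Glo luminescence after 72 h at 37 degrees C.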

The subject of assay [3] is NAD(P)H diaphorase (Clostridium kluyveri). In words: Diaphorse counterscreen qHTS: Assay Interference Panel against the NCATS CANVASS Library (AID 1347362). The gist of the method:
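Clostridium kluyveri diaphorase in PBS with 0.01% Tween-20 was preincubated 15 min at room temperature in the dark with compounds (11-point series). Resorufin fluorescence (ex 525/20, em 598/25) was read 5 min after adding resazurin/NADH.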
In general terms: A counterscreen serves to expose hits that act by an unwanted route or on another target.

The structures appear in SMILES notation. Results filed as inconclusive are left out. Active and inactive are the calls of the source. Calls follow the shape of the dose curve; as a rule, active = well fitted curve in the direction sought with a large enough effect; inconclusive = small, poorly fitted or top-dose-only effect, or another doubt; inactive = no such curve, though single readings can be large; an effect the other way counts as inactive or inconclusive.

Regarding `CC(C)c1ccc2c(c1)CCC1[C@](C)(C(=O)O)CCC[C@]21C` (stereo not given in full), the compound was classed as inactive in assay [1], in assay [2] and in assay [3].

Turning to `C/C(=C\CC/C(C)=C/CC[C@]1(C)CCc2cc(O)cc(C)c2O1)CC/C=C(\C)C(=O)O`, in assay [2], the compound was called inactive.

As for `O=C(/C=C/C=C/c1ccc2c(c1)OCO2)N1CCCCC1`, the compound was classed as inactive in assay [3].
